# Publication PMC7862700, “An all-to-all approach to the identification of sequence-specific readers for epigenetic DNA modifications on cytosine”
# Biological target: T1, ETV3L (Homo sapiens, UniProt Q6ZN32 1-361)
# T1 sequence: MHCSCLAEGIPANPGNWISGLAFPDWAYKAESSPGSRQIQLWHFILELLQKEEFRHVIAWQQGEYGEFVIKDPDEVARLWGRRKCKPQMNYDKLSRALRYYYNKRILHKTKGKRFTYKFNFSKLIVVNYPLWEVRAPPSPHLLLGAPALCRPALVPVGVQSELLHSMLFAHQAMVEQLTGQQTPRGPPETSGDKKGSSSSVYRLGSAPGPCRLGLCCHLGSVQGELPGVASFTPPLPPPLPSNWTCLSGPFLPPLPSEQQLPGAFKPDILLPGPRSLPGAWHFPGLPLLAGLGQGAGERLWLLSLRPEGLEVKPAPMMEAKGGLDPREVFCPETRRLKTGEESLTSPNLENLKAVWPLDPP
# Test: DAPPL (digital affinity profiling via proximity ligation, sequencing); 10 mM Tris-HCl pH 7.5, 50 mM NaCl, 1 mM DTT, 4% glycerol, room temperature, 30 min; GST-TFs on glutathione beads, 16-mer random dsDNA library, 0.1% formaldehyde crosslink after washing; high values mean tight binding
# Conditions: protein: recombinant; tags: N-terminal GST; dsDNA, one strand shown
# How it was run: (§1)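 Pools of DNA-barcoded human transcription factors, expressed in yeast as GST fusions on glutathione beads and combined with a tag-only sample, were incubated with 200 nmole of a 16-mer random double-stranded DNA library. Incubation took 30 min at room temperature in Tris/NaCl/DTT/glycerol buffer and was followed by washing, 0.1% formaldehyde crosslinking, proximity ligation (BsaI/T4 ligase, 1 h, 37 °C), PCR amplification and sequencing on an Illumina NextSeq500. Binding signal is the ratio of a hexamer's read frequency for a factor to its frequency for the tag-only sample.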
row,Sequence,binding signal
1,TTCTGA,"1.35 fold enrichment (6-mer frequency, TF over GST control)"
2,ATTCAC,"1.21 fold enrichment (6-mer frequency, TF over GST control)"
3,TCTAAA,"1.18 fold enrichment (6-mer frequency, TF over GST control)"
4,TATCAT,"1.21 fold enrichment (6-mer frequency, TF over GST control)"
5,TGGCAT,"1.1 fold enrichment (6-mer frequency, TF over GST control)"
6,ATCTTA,"1.1 fold enrichment (6-mer frequency, TF over GST control)"
7,TCTAAG,"1.17 fold enrichment (6-mer frequency, TF over GST control)"
8,ATTGGT,"1.24 fold enrichment (6-mer frequency, TF over GST control)"
9,GATGAC,"1.53 fold enrichment (6-mer frequency, TF over GST control)"
10,CTTTGT,"1.41 fold enrichment (6-mer frequency, TF over GST control)"
11,CCTTTA,"1.38 fold enrichment (6-mer frequency, TF over GST control)"
12,TCGACT,"1.27 fold enrichment (6-mer frequency, TF over GST control)"
13,TATTAT,"1.24 fold enrichment (6-mer frequency, TF over GST control)"
14,GATGTA,"1.39 fold enrichment (6-mer frequency, TF over GST control)"
15,GCTCCC,"1.27 fold enrichment (6-mer frequency, TF over GST control)"
16,CGACTC,"1.36 fold enrichment (6-mer frequency, TF over GST control)"
17,ATTGCA,"1.19 fold enrichment (6-mer frequency, TF over GST control)"
18,CTTCCC,"2.18 fold enrichment (6-mer frequency, TF over GST control)"
19,CAATAA,"1.13 fold enrichment (6-mer frequency, TF over GST control)"
20,ACTAAC,"1.29 fold enrichment (6-mer frequency, TF over GST control)"

# Biological target: T2, ETS2 (Homo sapiens, UniProt P15036 1-469)
# T2 sequence: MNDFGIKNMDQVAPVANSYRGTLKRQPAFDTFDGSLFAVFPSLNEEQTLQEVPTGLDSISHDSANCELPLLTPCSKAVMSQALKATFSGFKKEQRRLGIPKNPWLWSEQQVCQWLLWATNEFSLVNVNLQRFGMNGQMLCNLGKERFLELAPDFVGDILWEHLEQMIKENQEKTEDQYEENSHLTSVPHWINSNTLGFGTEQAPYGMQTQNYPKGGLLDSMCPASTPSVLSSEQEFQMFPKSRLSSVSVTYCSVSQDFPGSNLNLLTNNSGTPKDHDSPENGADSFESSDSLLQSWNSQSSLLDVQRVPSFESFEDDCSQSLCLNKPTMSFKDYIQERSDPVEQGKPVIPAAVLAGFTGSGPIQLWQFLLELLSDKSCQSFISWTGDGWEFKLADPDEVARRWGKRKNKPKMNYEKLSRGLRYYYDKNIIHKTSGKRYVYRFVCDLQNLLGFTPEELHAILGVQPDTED
# Test: as above
# Conditions: protein: recombinant; tags: N-terminal GST; dsDNA, one strand shown
# How it was run: as §1
row,Sequence,binding signal
1,CTTCGA,"1.36 fold enrichment (6-mer frequency, TF over GST control)"
2,CTCGCA,"1.35 fold enrichment (6-mer frequency, TF over GST control)"
3,TTTTAC,"1.44 fold enrichment (6-mer frequency, TF over GST control)"
4,TCCCAT,"1.4 fold enrichment (6-mer frequency, TF over GST control)"
5,AAAAAT,"1.3 fold enrichment (6-mer frequency, TF over GST control)"
6,TTATCG,"1.2 fold enrichment (6-mer frequency, TF over GST control)"
7,AATTAA,"1.24 fold enrichment (6-mer frequency, TF over GST control)"
8,AACATT,"1.29 fold enrichment (6-mer frequency, TF over GST control)"
9,CTAGCA,"1.18 fold enrichment (6-mer frequency, TF over GST control)"
10,TCTCGA,"1.44 fold enrichment (6-mer frequency, TF over GST control)"
11,AAAACG,"1.21 fold enrichment (6-mer frequency, TF over GST control)"
12,AAACAT,"1.48 fold enrichment (6-mer frequency, TF over GST control)"
13,TTCGCT,"1.3 fold enrichment (6-mer frequency, TF over GST control)"
14,GCTAAA,"1.13 fold enrichment (6-mer frequency, TF over GST control)"
15,GCTTTA,"1.2 fold enrichment (6-mer frequency, TF over GST control)"
16,TTCCTT,"1.94 fold enrichment (6-mer frequency, TF over GST control)"
17,CTCGAC,"1.45 fold enrichment (6-mer frequency, TF over GST control)"
18,TTCACT,"1.41 fold enrichment (6-mer frequency, TF over GST control)"
19,TACTCA,"1.19 fold enrichment (6-mer frequency, TF over GST control)"
20,AATACC,"1.21 fold enrichment (6-mer frequency, TF over GST control)"

row,Sequence,binding signal
1,TTCTGA,"1.43 fold enrichment (6-mer frequency, TF over GST control)"
2,ATTCAC,"1.29 fold enrichment (6-mer frequency, TF over GST control)"
3,TCTAAA,"1.21 fold enrichment (6-mer frequency, TF over GST control)"
4,TATCAT,"1.13 fold enrichment (6-mer frequency, TF over GST control)"
5,TGGCAT,"1.14 fold enrichment (6-mer frequency, TF over GST control)"
6,ATCTTA,"1.12 fold enrichment (6-mer frequency, TF over GST control)"
7,TCTAAG,"1.23 fold enrichment (6-mer frequency, TF over GST control)"
8,ATTGGT,"1.34 fold enrichment (6-mer frequency, TF over GST control)"
9,GATGAC,"1.44 fold enrichment (6-mer frequency, TF over GST control)"
10,CTTTGT,"1.24 fold enrichment (6-mer frequency, TF over GST control)"
11,CCTTTA,"1.32 fold enrichment (6-mer frequency, TF over GST control)"
12,TCGACT,"1.37 fold enrichment (6-mer frequency, TF over GST control)"
13,TATTAT,"1.16 fold enrichment (6-mer frequency, TF over GST control)"
14,GATGTA,"1.49 fold enrichment (6-mer frequency, TF over GST control)"
15,GCTCCC,"1.35 fold enrichment (6-mer frequency, TF over GST control)"
16,CGACTC,"1.38 fold enrichment (6-mer frequency, TF over GST control)"
17,ATTGCA,"1.15 fold enrichment (6-mer frequency, TF over GST control)"
18,CTTCCC,"2.32 fold enrichment (6-mer frequency, TF over GST control)"
19,CAATAA,"1.19 fold enrichment (6-mer frequency, TF over GST control)"
20,ACTAAC,"1.29 fold enrichment (6-mer frequency, TF over GST control)"
